Data on 75 molecules can be found in the antibiotic and cytotoxicity screens of Wong et al. (2023).

The structures appear in SMILES notation. Screen size: about 39,000 compounds; about 3,300 (8.5%) were called active. For the sample, actives were picked, then their nearest neighbours and some compounds at random.

This experiment relates to HepG2. Description: cytotoxicity call (relative viability < 0.9). The settings on record: 10 µM.
On to `CNC[C@@H]1OCCCC[C@@H](C)Oc2ccc(NC(=O)c3ccncc3)cc2C(=O)N([C@@H](C)CO)C[C@H]1C`, for which the cytotoxicity call was “inactive”.

With `CCCNC(=O)N1C[C@@H](O)COC[C@H]2O[C@@H](CC(=O)N3CCOCC3)CC[C@@H]21`, the cytotoxicity call was “inactive”.

`CCCc1ccc2c(c1)CNCCC2`: the cytotoxicity call is “inactive”.

For `C/C=C/c1ccc2c(c1)O[C@@H](CN(C)S(=O)(=O)c1ccccc1OC)[C@H](C)CN([C@@H](C)CO)S2(=O)=O`, the cytotoxicity call is “inactive”.

For `C[C@H](CO)N1C[C@H](C)[C@@H](CN(C)S(=O)(=O)c2cccs2)Oc2ccc(NS(=O)(=O)c3cccs3)cc2CC1=O`, the cytotoxicity call was “active”.

`C[C@H]1CN([C@@H](C)CO)C(=O)c2cc(NC(=O)Nc3ccc(C(F)(F)F)cc3)ccc2O[C@H]1CN(C)S(=O)(=O)c1ccc(F)cc1`: the cytotoxicity call was “active”.

As for `C[C@H](CO)N1C[C@H](C)[C@@H](CN(C)S(=O)(=O)c2ccc(F)cc2)Oc2ncc(Br)cc2C1=O`, the cytotoxicity call was “inactive”.

For the molecule `CC(C)NC(=O)Nc1ccc2c(c1)C(=O)N([C@@H](C)CO)C[C@H](C)[C@@H](CN(C)C(=O)Nc1ccccc1)OCCCC[C@@H](C)O2`, the cytotoxicity call was “inactive”.

Regarding `C[C@@H]1CN([C@H](C)CO)S(=O)(=O)c2ccc(C#Cc3ccccc3)cc2O[C@@H]1CN(C)S(=O)(=O)c1cn(C)cn1`, the cytotoxicity call was “inactive”.

Regarding `C[C@@H]1CN([C@@H](C)CO)C(=O)Cc2cc(NC(=O)Nc3ccc(F)cc3)ccc2O[C@H]1CN(C)CC1CCCCC1`, the cytotoxicity call was “inactive”.

Take `CCn1c(=O)cc(N2CCC(C)CC2)[nH]c1=O`: the cytotoxicity call is “inactive”.

As for `C[C@@H]1CN([C@@H](C)CO)C(=O)c2cc(NC(=O)Nc3ccc(C(F)(F)F)cc3)ccc2O[C@@H]1CN(C)C(=O)NC1CCCCC1`, the cytotoxicity call was “active”.

For `C[C@@H]1CCCCO[C@H](CN(C)Cc2ccc(C(F)(F)F)cc2)[C@@H](C)CN([C@@H](C)CO)C(=O)c2cc(NC(=O)C3CCCCC3)ccc2O1`, the cytotoxicity call was “active”.

As to `COCC(=O)N(C)C[C@H]1Oc2cc(C#CCC3CCCC3)ccc2S(=O)(=O)N([C@@H](C)CO)C[C@H]1C`, the cytotoxicity call is “inactive”.

Consider `C[C@@H]1CN([C@H](C)CO)C(=O)Cc2cc(NC(=O)Nc3cccc4ccccc34)ccc2O[C@@H]1CN(C)CC1CCCCC1`, for which the cytotoxicity call is “active”.

On to `C[C@@H]1CN([C@H](C)CO)C(=O)c2cc(NS(C)(=O)=O)ccc2O[C@@H]1CN(C)S(=O)(=O)c1ccc(F)cc1`, for which the cytotoxicity call is “inactive”.

With `C[C@@H]1CCCCO[C@H](CN(C)C(=O)Nc2ccc(C(F)(F)F)cc2)[C@H](C)CN([C@@H](C)CO)C(=O)c2cc(NC(=O)C3CCCCC3)ccc2O1`, the cytotoxicity call is “inactive”.

Regarding `Cc1noc(C)c1NC(=O)Nc1cccc2c1O[C@@H](CN(C)Cc1ccc(C(=O)Nc3ccccc3N)cc1)[C@H](C)CN([C@@H](C)CO)C2=O`, the cytotoxicity call is “inactive”.

Consider `CO[C@@H]1CN(C)C(=O)c2cc(NS(=O)(=O)c3cn(C)cn3)ccc2OC[C@@H](C)N(CC2CC2)C[C@H]1C`, for which the cytotoxicity call is “inactive”.

In the case of `C[C@H]1CN([C@@H](C)CO)C(=O)Cc2cc(NC(=O)Nc3cccc4ccccc34)ccc2O[C@H]1CN(C)Cc1ccc2c(c1)OCO2`, the cytotoxicity call was “inactive”.

As for `Cc1cc2n(n1)CCN(C(=O)[C@H]1CC[C@@H](N)C1)C2`, the cytotoxicity call was “inactive”.

Turning to `CN1C(=O)c2cc(NC(=O)c3ccc(C(F)(F)F)cc3)ccc2OC[C@H]2O[C@H](CC(=O)NC3Cc4ccccc4C3)CC[C@@H]21`, the cytotoxicity call was “inactive”.

As to `O=C(NC(CO)C(O)c1ccc([N+](=O)[O-])cc1)C(Cl)Cl` (stereo not given), the cytotoxicity call was “active”.

On to `NC(=O)C1CCOCC1`, for which the cytotoxicity call was “inactive”.

With `C[C@@H]1CN([C@@H](C)CO)C(=O)Cc2cc(NC(=O)Cn3cnnn3)ccc2O[C@H]1CN(C)C(=O)NC1CCCCC1`, the cytotoxicity call is “inactive”.

In the case of `CC(C)NC(=O)N(C)C[C@H]1OCCCC[C@H](C)Oc2ccc(NS(C)(=O)=O)cc2C(=O)N([C@H](C)CO)C[C@@H]1C`, the cytotoxicity call was “inactive”.

As for `CNC(=O)c1ccc2c(c1)OCO2`, the cytotoxicity call is “inactive”.

Regarding `NC[C@H](c1ccco1)N1CCc2ccccc2C1`, the cytotoxicity call is “inactive”.

For the molecule `C[C@H]1CCCCO[C@@H](CN(C)C(=O)Nc2ccc3c(c2)OCO3)[C@@H](C)CN([C@@H](C)CO)C(=O)c2cc(NC(=O)Nc3ccc(F)cc3)ccc2O1`, the cytotoxicity call was “inactive”.

Take `O=C(C[C@@H]1CC[C@H]2[C@@H](COC[C@H](O)CN2S(=O)(=O)c2ccccc2F)O1)NCc1ccccc1Cl`: the cytotoxicity call is “inactive”.

For the molecule `COc1ccc(NC(=O)Nc2ccc3c(c2)CC(=O)N([C@@H](C)CO)C[C@@H](C)[C@@H](CN(C)Cc2ccc(Cl)c(Cl)c2)O3)cc1`, the cytotoxicity call is “active”.

With `CCN(CC)CCOc1ccc2c(c1)C(=O)c1cc(OCCN(CC)CC)ccc1-2`, the cytotoxicity call was “active”.

With `O=C(C[C@H]1C[C@H]2c3cc(NC(=O)c4ccc5c(c4)OCO5)ccc3O[C@H]2[C@H](CO)O1)NCCN1CCCCC1`, the cytotoxicity call was “inactive”.

Consider `CC1(C)C=Cc2c(c3c(c4c(=O)c(-c5ccc(O)cc5)coc24)OC(C)(C)CC3)O1`, for which the cytotoxicity call was “inactive”.

Turning to `Cc1noc(C)c1NC(=O)N(C)C[C@H]1OCCCC[C@@H](C)Oc2ccc(NS(=O)(=O)c3ccc(F)cc3)cc2C(=O)N([C@@H](C)CO)C[C@H]1C`, the cytotoxicity call was “inactive”.

On to `C[C@H]1CCCCO[C@H](CN(C)C(=O)Nc2ccc3c(c2)OCO3)[C@@H](C)CN([C@@H](C)CO)C(=O)c2cc(NS(=O)(=O)c3ccc(Cl)cc3)ccc2O1`, for which the cytotoxicity call was “active”.

As for `Cc1noc(C)c1NC(=O)Nc1ccc2c(c1)C(=O)N([C@@H](C)CO)C[C@H](C)[C@H](CN(C)Cc1ccc(C(F)(F)F)cc1)O2`, the cytotoxicity call was “inactive”.

As to `C[C@H](N)C(=O)N[C@@]1(C(=O)O)C[C@@H](Sc2nnc[nH]2)[C@H]2[C@H](C(=O)O)[C@H]21`, the cytotoxicity call is “inactive”.

On to `C[C@@H]1CN([C@@H](C)CO)C(=O)c2cc(NS(=O)(=O)c3ccc(F)cc3)ccc2O[C@H]1CN(C)Cc1ccc(Cl)c(Cl)c1`, for which the cytotoxicity call is “inactive”.

For `COc1ccc(CN(C)C[C@H]2OCCCC[C@H](C)Oc3ccc(NC(=O)Nc4ccc5c(c4)OCO5)cc3C(=O)N([C@@H](C)CO)C[C@@H]2C)cc1`, the cytotoxicity call is “active”.

Regarding `C[C@@H]1CN([C@@H](C)CO)C(=O)Cc2cc(NC(=O)Nc3ccccc3)ccc2O[C@H]1CN(C)Cc1ccc(C(F)(F)F)cc1`, the cytotoxicity call is “active”.

Regarding `Cc1ccc(S(=O)(=O)Nc2ccc3c(c2)C(=O)N([C@H](C)CO)C[C@H](C)[C@@H](CN(C)S(=O)(=O)c2ccc(F)cc2)OCCCC[C@@H](C)O3)cc1`, the cytotoxicity call was “inactive”.

For the molecule `O=C(C[C@@H]1C=C[C@H](NC(=O)C2CC2)[C@H](CO)O1)NCCCN1CCOCC1`, the cytotoxicity call is “inactive”.

With `CC(C)=CCCC(C)=CCCC(C)=CCCC(C)=CCCC(C)=CCCC(C)=CCCC(C)=CCCC(C)=CCCC(C)=CCO`, the cytotoxicity call is “inactive”.

With `CCN1CCN(c2ccc(Nc3cc(N(C)C(=O)Nc4c(Cl)c(OC)cc(OC)c4Cl)ncn3)cc2)CC1`, the cytotoxicity call was “active”.

For the molecule `Clc1ccc(-c2cnc3ccc(-c4ccccc4)cn23)cc1`, the cytotoxicity call is “inactive”.

For `CCOC(=O)/C=C(C)/C=C/C=C(C)/C=C/c1c(C)cc(OC)c(C)c1C`, the cytotoxicity call was “inactive”.

Turning to `O=C(C[C@H]1CC[C@H]2[C@@H](COC[C@@H](O)CN2Cc2cc(F)ccc2F)O1)N[C@H]1CCN(Cc2ccccc2)C1`, the cytotoxicity call was “active”.

`Cc1cccc(C(=O)O)c1O`: the cytotoxicity call was “inactive”.

Consider `Cc1noc(C)c1S(=O)(=O)Nc1ccc2c(c1)CC(=O)N([C@@H](C)CO)C[C@@H](C)[C@@H](CN(C)Cc1ccc(-c3ccccc3)cc1)O2`, for which the cytotoxicity call is “inactive”.

Turning to `C[C@@H]1CN([C@@H](C)CO)C(=O)Cc2cc(NC(=O)Nc3ccc(F)cc3)ccc2O[C@@H]1CN(C)Cc1ccc(C(F)(F)F)cc1`, the cytotoxicity call was “active”.

As to `O=C(C[C@@H]1CC[C@@H]2[C@H](COC[C@@H](O)CN2S(=O)(=O)c2cccc(Cl)c2)O1)NC1Cc2ccccc2C1`, the cytotoxicity call was “inactive”.

Consider `COCc1cc(C)nc2n[nH]c(N)c12`, for which the cytotoxicity call is “active”.

As to `Cc1noc(C)c1NC(=O)Nc1cccc2c1O[C@@H](CN(C)Cc1ccc(Cl)c(Cl)c1)[C@@H](C)CN([C@H](C)CO)C2=O`, the cytotoxicity call is “inactive”.

`C[C@H]1CN([C@@H](C)CO)C(=O)c2cccc(NC(=O)c3ccncc3)c2O[C@H]1CN(C)S(=O)(=O)c1ccccc1`: the cytotoxicity call was “inactive”.

As to `O=C(C[C@@H]1C[C@@H]2c3cc(NS(=O)(=O)c4ccc(F)cc4)ccc3O[C@@H]2[C@H](CO)O1)NCc1ccc(Oc2ccccc2)cc1`, the cytotoxicity call is “inactive”.

Regarding `CC(C)C#Cc1ccc2c(c1)O[C@H](CN(C)S(=O)(=O)c1cn(C)cn1)[C@@H](C)CN([C@@H](C)CO)S2(=O)=O`, the cytotoxicity call was “inactive”.

For the molecule `C[C@H](CO)N1C[C@H](C)[C@H](CN(C)Cc2ccc(-c3ccccc3)cc2)Oc2ccc(NC(=O)Cc3ccccc3)cc2C1=O`, the cytotoxicity call was “active”.

Regarding `C[C@H](CO)N1C[C@H](C)[C@@H](CN(C)Cc2ccc(C(F)(F)F)cc2)Oc2ccc(NS(=O)(=O)c3ccc(Cl)cc3)cc2CC1=O`, the cytotoxicity call is “inactive”.

In the case of `Nc1nc(=S)c2ncn([C@@H]3O[C@H](CO)[C@@H](O)[C@H]3O)c2[nH]1`, the cytotoxicity call was “active”.

With `C[C@H]1CCCCO[C@H](CN(C)Cc2ccccc2)[C@@H](C)CN([C@@H](C)CO)C(=O)c2cc(NC(=O)Nc3cccc4ccccc34)ccc2O1`, the cytotoxicity call is “active”.

Regarding `C[C@@H]1CCCCO[C@H](CN(C)Cc2ccc(Cl)c(Cl)c2)[C@@H](C)CN([C@@H](C)CO)C(=O)c2cc(NC(=O)CCC(F)(F)F)ccc2O1`, the cytotoxicity call is “inactive”.

Consider `C[C@@H]1CCCCO[C@H](CN(C)C(=O)C2CCCCC2)[C@H](C)CN([C@@H](C)CO)C(=O)c2cc(NC(=O)NC3CCCCC3)ccc2O1`, for which the cytotoxicity call is “active”.

For the molecule `C[C@@H]1CN([C@@H](C)CO)S(=O)(=O)c2ccc(C#C[C@@H](C)O)cc2O[C@@H]1CN(C)C(=O)c1ccccc1`, the cytotoxicity call was “inactive”.

Take `O=C1CCC(=O)N1c1nccs1`: the cytotoxicity call is “active”.

Regarding `O=C(/C=C/c1cccc(-c2cn(-c3ccc(C[C@H]4C(=O)O[C@@H](Cc5ccccc5)[C@H]5[C@@H]6C=CCCC=C6CN54)cc3)nn2)c1)NO`, the cytotoxicity call is “inactive”.

As for `Cc1noc(C)c1S(=O)(=O)Nc1ccc2c(c1)C(=O)N([C@H](C)CO)C[C@H](C)[C@@H](CN(C)Cc1ccc3c(c1)OCO3)O2`, the cytotoxicity call is “inactive”.

For `C[C@@H]1CN([C@H](C)CO)C(=O)Cc2cc(NC(=O)CCCN(C)C)ccc2O[C@@H]1CN(C)Cc1ccc(Oc2ccccc2)cc1`, the cytotoxicity call is “active”.

For `C[C@@H]1CN([C@H](C)CO)C(=O)c2c(c3ccccc3n2C)-c2ccccc2CO[C@@H]1CN(C)CC1CCCCC1`, the cytotoxicity call is “inactive”.

As to `C[C@H](CO)N1C[C@H](C)[C@@H](CN(C)S(=O)(=O)c2ccccc2)OCCCC[C@H](C)Oc2ccc(NS(=O)(=O)c3ccc(Cl)cc3)cc2C1=O`, the cytotoxicity call is “inactive”.

Regarding `O=C(C[C@H]1C[C@H]2c3cc(NC(=O)NC4CCCC4)ccc3O[C@H]2[C@@H](CO)O1)NCc1ccc(Oc2ccccc2)cc1`, the cytotoxicity call is “inactive”.

For the molecule `C[C@@H]1CCCCO[C@H](CN(C)S(=O)(=O)c2ccc(Cl)cc2)[C@H](C)CN([C@H](C)CO)C(=O)c2cc(NC(=O)Cc3ccccc3)ccc2O1`, the cytotoxicity call was “active”.

Turning to `COc1ccc(S(=O)(=O)Nc2ccc3c(c2)C(=O)N([C@H](C)CO)C[C@@H](C)[C@H](CN(C)Cc2ccccc2)OCCCC[C@@H](C)O3)cc1`, the cytotoxicity call was “inactive”.

As for `C=CCC[C@@H](Cc1ccc(F)cc1)C(=O)O[C@H](CNC(=O)[C@@H](CC=C)CC(=O)N(CCO)Cc1ccccc1)c1ccccc1`, the cytotoxicity call is “inactive”.

For the molecule `C[C@H](CO)N1C[C@H](C)[C@H](CN(C)Cc2ccc(-c3ccccc3)cc2)Oc2ccc(NC(=O)Nc3ccc(F)cc3)cc2C1=O`, the cytotoxicity call was “inactive”.
